Screening data from PubChem.
A selection: hits, their analogues and other compounds. The true share with any hit is near 12%.
JMJD2A Tudor inh: qHTS Assay for Inhibitors of JMJD2A-Tudor Domain; Lysine-specific demethylase 4A (Homo sapiens), O75164; AlphaScreen JMJD2A-Tudor / H3K4me3 peptide binding; Potency, µM (doses to about 114 µM), for the others: at the highest dose activity change, negative = inhibition, usual class: inhibitors; 4.4% of 390,000 active; note: % is set by controls: 0 for no effect and ±100 for the full control effect; nearly all actives have a fitted effect of over 50% in size
HP1b binding inh: HTS for Inhibitors of HP1-beta Chromodomain Interactions with Methylated Histone Tails; Chromobox protein homolog 1 (Homo sapiens), P83916; AlphaScreen HP1-beta / biotin-H3K9me3 peptide binding; Potency, µM (top dose mostly 114 µM), for the others: at the highest dose activity change, negative = inhibition, most hits filed as inhibitors; 0.56% of 390,000 active; AID 540317, 2011; note: nearly all actives have a fitted effect of over 70% in size
Target sequence (P83916 whole entry, looked up): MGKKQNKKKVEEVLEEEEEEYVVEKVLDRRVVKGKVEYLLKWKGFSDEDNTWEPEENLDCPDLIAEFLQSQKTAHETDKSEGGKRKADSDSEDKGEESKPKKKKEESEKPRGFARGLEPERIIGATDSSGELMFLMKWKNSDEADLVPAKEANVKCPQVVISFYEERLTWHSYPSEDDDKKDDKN
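HP1-beta protein (50 nM final) preincubated 30 min at room temperature with biotinylated H3(1-18)K9me3 peptide (50 nM) in PBS pH 7.4, 0.01% Tween-20, then compound added for 30 min. AlphaScreen streptavidin donor/nickel chelate acceptor beads (10 ug/mL final), 30 min dark, luminescence read.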
Sfp inh: qHTS Assay for Inhibitors of Bacillus subtilis Sfp phosphopantetheinyl transferase (PPTase) | 4'-phosphopantetheinyl transferase ffp (Bacillus subtilis), Q9F4F7 | 3.5% of 310,000 active | AID 1490, 2009 | Biochemical Sfp PPTase activity, qHTS | Potency, µM, without a hit: largest response in the series, negative = inhibition, actives largely listed as inhibitors;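 note: the enzyme is Sfp with the accession as filed and its product quenches rhodamine fluorescence; 0% = enzyme reaction without inhibitor and -100% = no enzyme wells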
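Reaction rates are the 30-min fluorescence difference (ex 525, em 598 nm) in wells containing 15 nM Sfp, 5 uM rhodamine-CoA and 12.5 uM BHQ-2-YbbR at pH 7.6 with 10 mM MgCl2.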
G9a block: qHTS Assay for Inhibitors of Histone Lysine Methyltransferase G9a | Histone-lysine N-methyltransferase EHMT2 (Homo sapiens), Q96KQ7 | AID 504332, 2011 | Potency, µM (highest dose often 102 µM), inactives show at the highest dose activity, negative = inhibition, hits mostly inhibitors | 8.8% of 350,000 active | G9a H3K9 monomethylation, AlphaScreen, 2 h; note: % is set by controls: 0 for no effect and ±100 for the full control effect; nearly all actives have a fitted effect of over 75% in size
Target sequence (Q96KQ7 913-1193 limits assumed): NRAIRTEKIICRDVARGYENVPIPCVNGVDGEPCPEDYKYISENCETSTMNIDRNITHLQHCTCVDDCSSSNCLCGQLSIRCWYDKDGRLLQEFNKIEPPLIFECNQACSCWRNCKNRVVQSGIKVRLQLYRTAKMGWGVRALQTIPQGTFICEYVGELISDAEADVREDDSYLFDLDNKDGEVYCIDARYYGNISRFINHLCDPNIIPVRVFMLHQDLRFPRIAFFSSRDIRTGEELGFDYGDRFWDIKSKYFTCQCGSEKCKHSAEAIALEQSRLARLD
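Enzyme 20 nM + cpd, 15 min RT; add b-H3K9 pep 500 nM / SAM 20 uM; 2 h RT; anti-H3K9me1 Ab 0.5 ug/mL + SA donor / anti-rabbit acceptor beads 20 ug/mL each, 10 min; AlphaScreen read.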
BAZ2B block: qHTS Assay for Inhibitors of BAZ2B; Potency, µM (series often up to 114 µM), for inactives: top-dose activity change, negative = inhibition, most hits filed as inhibitors; Bromodomain adjacent to zinc finger domain protein 2B (Homo sapiens), Q9UIF8; 4.4% of 360,000 active; AlphaScreen BAZ2B-H3K14Ac peptide displacement; note: % is set by controls: 0 for no effect and ±100 for the full control effect; nearly all actives have a fitted effect of over 60% in size
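AlphaScreen luminescence quantifies BAZ2B engagement of H3K14Ac peptide; the protein and biotinylated peptide are both at 50 nM final, buffer PBS pH 7.4 with 0.01% Tween-20, all steps at room temperature.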
An asterisk follows results filed as active; ? = inconclusive; nt = no result shown; ! = not confirmed by another sample; [ ] = remark or other dose. Calls come from the whole dose curve; as a rule, active = well fitted curve in the direction sought with a large enough effect; inconclusive = small, poorly fitted or top-dose-only effect, or another doubt; inactive = no such curve, though single readings can be large; an effect the other way counts as inactive or inconclusive. Potency is the fitted concentration of half-maximal effect.

SMILES | JMJD2A Tudor inh | HP1b binding inh | Sfp inh | G9a block | BAZ2B block
NC/C=C/C(=O)O | nt | nt | 23% | 7%[59 µM] | nt
O=C(c1ccc2c(c1)N(Cc1cccc(F)c1)C(=O)c1ccccc1S2)N1CCCC1 | -32% | 14% | nt | -20%[59 µM] | ?
CCOC(=O)Cc1ccc(NCc2ccc(Cl)cc2)cc1 | ? | 9% | -15% | 50µM* | ?
COc1ccc(C)cc1NC(=O)Cn1cc(S(=O)(=O)Cc2ccccc2Cl)c2ccccc21 | -16% | 6% | nt | -25%[59 µM] | -10%
COc1cc(CNCc2cc(OC)c(OC)c(OC)c2)cc(OC)c1 | 20µM* | ? | -21% | nt | ?
CC(C)(C)c1ccc(OCC(O)CSc2ncn[nH]2)cc1 (centres undefined) | 32µM* | 30% | -13% | 8.9µM* | -8%
COc1ccc(OC)c(-n2nnnc2SCC(=O)Nc2ccccc2OC)c1 | -22% | -1% | 0% | 7%[0.501 µM] | -30%
CCCC(=O)NC(c1ccc(OC)cc1)c1ccc2cccnc2c1O (centres undefined) | 79µM* | 8% | 1% | nt | 20µM*
Cc1cccc(-c2nn(-c3ccccc3)cc2C(=O)N(C)CC(=O)Nc2ccc(N3CCOCC3)cc2)c1 | -21% | 3% | nt | 7.9µM* | ?
COc1cc2[nH]c(=S)nc(NCc3ccc(C)cc3)c2cc1OC | -7% | 60% | -10% | -15% | 3%
CSc1ccc(/C=C/C(=O)c2ccc(O)cc2)cc1 | ? | -19% | 79µM* | ? | -39%
Cc1cccc(NC(=S)N/C(=N/S(=O)(=O)c2ccccc2)c2ccccc2)c1 | -18% | -17% | ? | ? | -21%
CCCNC(=S)NNC(=O)c1cc(-c2cccnc2)nc2ccccc12 | -19% | 44% | 13% | -6%[0.501 µM] | -5%
COCCOC(=O)C1=C(C)OC(N)=C(C#N)C1c1cc2cccc(C)c2nc1Cl (centres undefined) | -23% | 9% | ? | nt | 50µM*
Cc1ccc(NC(=S)c2nc3ccccc3[nH]2)cc1 | ? | ? | 12% | 54%[0.501 µM] | 10µM*
Nc1c(C(=O)c2ccccc2)sc2nsc(SCCN3CCOCC3)c12 | -19% | 54% | 50µM* | nt | -16%
O=C(CN1c2ccccc2Sc2ccccc21)NNC(=S)Nc1ccc(Cl)cc1 | ? | ? | 5% | 28µM* | ?
O=C(NC1CCCCC1)C(c1ccccc1F)N(Cc1ccco1)C(=O)c1ccccn1 (centres undefined) | -2% | 24% | 20% | 15% | -8%
CC(C)n1cnc2c(NCc3ccccc3)nc(NCCO)nc21 | nt | nt | 20% | 13%[59 µM] | nt
COc1ccc(/C=N/NC(=O)c2ccc(O)cc2O)cc1CSc1ccccn1 | ? | ? | -8% | 50µM* | 56µM*
Cc1ccc(S(=O)(=O)c2nc(-c3ccco3)oc2SCC(C)C)cc1 | -1% | 41% | nt | ? | -1%
OC(COCC1COc2ccccc2O1)CN1CCN(c2ccccn2)CC1 (centres undefined) | 45µM*! | 31% | 0% | 25%[59 µM] | -8%
CCOC(=O)CCCNC(=O)c1cncc(O)c1 | -17% | 32% | 17% | 56µM* | ?
CNC(=O)c1cc(C(=O)c2ccc(Cl)cc2)c[nH]1 | -18% | 33% | 1% | -6% | ?
CCOC(=O)C1CCN(C2=C(NS(=O)(=O)c3ccc(Br)cc3)C(=O)c3ccccc3C2=O)CC1 | 7.9µM* | 7.1µM* | 15% | 8.9µM* | 5.6µM*
SMILES | JMJD2A Tudor inh | HP1b binding inh | Sfp inh | G9a block | BAZ2B block
COc1ccc(O)c(/C=C2/SC(=S)N(Cc3ccccc3)C2=O)c1 | 40µM* | ? | ? | 4.5µM* | 32µM*
COc1ccc(NCC(O)Cn2c(C)c(C)c3ccccc32)cc1 (centres undefined) | ? | 40µM* | 5% | nt | 40µM*
COc1cc(OC)cc(C(=O)Nc2cccc(N3CCCC3)c2)c1 | 50µM* | -17% | -6% | 3.5µM* | -38%
O=C(c1ccco1)N1CCN(CC(O)COc2ccc(Br)cc2)CC1 (centres undefined) | 2% | 19% | 13% | 50µM* | -3%
CCCC(=O)Nc1ccc2c(c1)nc1n2CCN(C2CCCCC2)C1 | ? | -5% | 25% | 13µM* | -29%
CNC(=S)NNC(=O)COc1ccc(C)c(C)c1 | 50µM* | 8% | 5% | 32µM* | -5%
CN(C)c1ccc(SC#N)cc1 | -18% | 23% | 7% | 50µM* | -21%
CCOc1ccc(-c2c(=O)n(OCC)c3ccccc3[n+]2[O-])cc1 | -1% | 67% | 14% | 6% | 8%
Cc1c(OC(C)C(=O)NCCCN2CCCC2=O)ccc2c3c(c(=O)oc12)CCCC3 (centres undefined) | -8% | 61% | 13% | -32% | -24%
O=C(Nc1ccccc1N1CCCC1)c1ccco1 | -36% | 7% | 5% | 50µM* | -27%
N=C1/C(=C/c2ccc(-c3cccc(C(=O)O)c3)o2)C(=O)N=C2SC=C(c3ccccc3)N12 | 22µM* | ? | -53% | 40µM* | 13µM*
COc1ccc(S(=O)(=O)Cc2ccc(C(=O)N3CCN(Cc4ccccc4)CC3)o2)cc1 | -31% | 21% | 7% | 35µM* | -6%
CCc1nnc(NS(=O)(=O)c2ccc(NC(=O)OC)cc2)s1 | -1% | 70% | -14% | 18µM* | -24%
O=C(c1cccc(Cl)c1)N1CCN(CCc2ccccn2)CC1 | -13% | 46% | nt | -31%[59 µM] | -16%
Cc1c(O)c(=O)ccn1Cc1ccccc1 | -8% | 52% | -2% | 32µM* | ?
O=C1CC2C(=O)NCCN2C(=NC(=O)c2ccccc2)N1 (centres undefined) | -7% | 31% | -7% | nt | 8%
Cc1cc(C)c(-c2c(O)c3cccc4c3n(c2=O)CCC4)c(C)c1 | -11%[11.4 µM] | -7% | 31% | 16%[59 µM] | -1%
COc1cccc(N2CCN(C(=O)c3cc4c(=O)oc5ccc(C)cc5c4s3)CC2)c1 | -12% | 15% | nt | -1%[59 µM] | -8%
O=C(c1cc2c(s1)CCCC2)N1CCN(c2ccccc2)CC1 | -25% | 7% | -2% | ? | -12%
COc1ccc(-c2nnc(C3CCN(S(=O)(=O)c4ccc(C)c(C)c4)CC3)o2)cc1 | -14% | 34% | nt | -12%[59 µM] | -10%
CCc1ccc(N2C(=O)CC(N(CC3CCCO3)C(=O)/C=C/C(=O)O)C2=O)cc1 (centres undefined) | -34% | 20% | -4% | 89µM* | -4%
CC1=NN(c2ccc(C)c(C)c2)C(=O)/C1=C\C=C\c1ccc([N+](=O)[O-])o1 | ? | ? | 1% | ? | ?
